Reference: PubChem BioAssay
Several values for one entry are separate records, joined by “and”; a condition that tells them apart may be missing. Equal entries are not always repeated. More than one record can exist for a structure, and the calls need not agree. Activity calls are given as the source filed them.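 Rule for the calls, unless noted: active = normalized viability below 100% at a tested concentration; inactive = the rest.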

Columns and labels:
[1] = ovarian cancer cell viability with rucaparib, profiling panel, oncology-focused library, rucaparib conditional (AID 1508598); details: patient-derived ovarian cancer cells, CellTiter-Glo viability, 144 h, stronger effect = lower value
[2] = target: NAD(+) hydrolase SARM1 (Homo sapiens) (UniProt Q6SZW1); assay: SARM1 TIR NADase inhibitors, cell lysate, NAD-Glo luminescence (AID 1508614;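 active = compound whose remaining NAD level is above about 45 nM, limit read from the data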;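 note: higher remaining NAD means stronger inhibition of SARM1 NADase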); details: SAM-TIR HEK293T lysate NADase, at 1 µM, stronger effect = higher value
[3] = target: Mitogen-activated protein kinase 7 (Homo sapiens) (UniProt Q13164); assay: ERK5 transactivation activators in reporter cells, primary screen, cell-based, HTS (AID 1508626;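 active = luciferase signal above three times the same-plate solvent-only control wells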;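 note: luciferase driven by Gal4-ERK5 fusion binding five Gal4 sites before minimal TATA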); details: HeLa Gal4-ERK5 transactivation, 18 h, at 5 µM, stronger effect = higher value
[4] = test system: F380Y; assay: modulators of BK channel variants, profiling panel, selectivity assay, cell-based, U2OS BacMam, thallium flux, beta subunits (AID 1259406;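 active = thallium flux through the channel raised or lowered by more than 3 SD from vehicle-only wells, actives on both sides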;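 note: initial slope of Thallos dye fluorescence rise after thallium is added; log ratio against the mean of 0.3% DMSO vehicle wells on the same plate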); details: at 30 µM
[5] = test system: F380Y/beta1; assay: as above; details: at 30 µM
[6] = test system: F380Y/beta2Delta; assay: as above; details: at 30 µM
[7] = stimulators of nuclear beta-catenin in C2C12, primary screen, imaging, WNT3A-conditioned medium, mouse C2C12, NPC library (AID 1117326; in the data active = nuclear beta-catenin stimulation mostly above about 4.2%, no sharp cut-off; inactive = mostly below about 10%); details: stronger effect = higher value
[8] = stimulators of insulin release from INS-1E, primary screen, cell-based, 5 mM glucose, NPC library (AID 1117329;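 active = compound raises insulin release from rat beta cells at 5 mM glucose, no numeric limit stated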); details: rat INS-1E insulin secretion, at 10 µM, stronger effect = higher value
[9] = growth inhibition of GSK3B-pretreated HCT116 cells – cell-based, CellTiter-Glo, 0.2 to 20 µM (AID 1117336;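 active = compounds lowering colon cancer cell viability after pretreatment blocking the GSK3B kinase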); details: HCT116 viability after GSK3B inhibitor, at 20 µM, stronger effect = higher value
[10] = inhibition of endothelial tube formation, primary screen, imaging, VEGF stimulated, CD31 staining, tube area, NPC library (AID 1117340;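 active = compound that reduces growth-factor-driven endothelial tube area in a mixed cell culture, no cutoff stated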); details: VEGF-stimulated ADSC/ECFC co-culture, at 10 µM, stronger effect = higher value
[11] = glucagon-like peptide 1 release enhancers, primary assay, NCI-H716 cell line, NPC library (AID 1117341;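 active = compound raises GLP1 secretion from the human gut endocrine cells, with no numeric limit stated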); details: NCI-H716 cells, at 10 µM, stronger effect = higher value
[12] = HCT116 colon cancer cell growth inhibition, primary screen, CellTiter-Glo luminescence, NPC library (AID 1117342;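 active = compounds that lower survival of HCT116 colon cancer cells in the luminescence readout, no numeric limit stated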); details: at 20 µM (top of the series)
[13] = CellTiter-Glo luminescent readout of SW480 viability loss, NPC library primary (AID 1117343;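 active = compounds that lower viability of the colon cancer cells in the luminescence readout, with no numeric limit stated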); details: CellTiter-Glo luminescence; at 20 µM (top of the series)
[14] = decreased DLD-1 cellular survival, CellTiter-Glo luminescent readout, NPC compound collection, primary HTS (AID 1117346;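 active = compounds that lower survival of DLD-1 colon cancer cells in the luminescence readout, no cutoff given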); details: DLD-1 viability, CellTiter-Glo luminescence; at 20 µM (top of the series)
[15] = target: 6-phosphogluconate dehydrogenase, decarboxylating (Homo sapiens) (UniProt P52209); assay: 6PGD enzyme inhibitors, primary screen, biochemical, human, recombinant enzyme, NADPH absorbance (AID 1159550;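 active = at least 20% inhibition of 6-phosphogluconate dehydrogenase activity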); details: recombinant 6PGD, NADPH absorbance 341 nm; at 10 µM; stronger effect = higher value
[16] = survival rescue of mitochondrial mutant cells in low glucose, primary screen, MELAS cybrids, Rieske KO mouse fibroblasts, CellTiter-Glo (AID 1508586;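 active = mean z-score across replicates of 1.96 or higher in either the MELAS or the Rieske mutant cell line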;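 note: z relative to plate mean and SD of compound and empty wells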)
[17] = modulation of C. elegans fzo-1 (AID 1259413; call rule not given here;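 note: fzo-1 mutant C. elegans worms in liquid wells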); details: C. elegans fzo-1 modulator screen, mean read-out; stronger effect = higher value
[18] = differential killing of epithelial or mesenchymal cells, primary screen, imaging, PC-3E GFP, TEM4-18 mCherry, co-culture (AID 1345086;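 active = compounds killing one labelled cell type while sparing the other, by normalised counts and ratio limits, not self-fluorescent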;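 for all read-outs here: cells exposed to compound for 72 h before imaging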;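 for red/green cell ratio (normalised): normalised mesenchymal count divided by normalised epithelial count so high means epithelial killing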); details: imaging cell counts, at 1 µM; for red/green cell ratio (normalised): actives lie on both sides, counts scaled to control wells, 1 = unselective
[19] = sensitizers of A549 cells to miR-34 induction, primary screen, imaging, A549 dox-inducible miR-34, nuclei and caspase counts (AID 1347080;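 active = compounds whose cell count with miR-34 switched on is under 0.7 times the count with it off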); details: A549 miR-34 inducible, Hoechst nuclei count, 48 h
[20] = ICB984 medulloblastoma cell growth inhibition, synergistic combos for chromothripsis tumors, cisplatin or BGB combos (AID 1671451; call rule not given here;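 note: cells exposed for 96 hours before readout; 0% = vehicle DMSO and 100% = killing by high DMSO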); details: ICB984 medulloblastoma cells, drug combinations, stronger effect = higher value
[21] = at 0.0195 µM, OCI-P5x cells, with rucaparib 20 µM, 100% = cells with rucaparib alone
[22] = at 0.0195 µM, OCI-P5x cells, without rucaparib
[23] = at 0.0781 µM, OCI-C5x cells, with rucaparib 10 µM, 100% = cells with rucaparib alone
[24] = at 0.0781 µM, OCI-C5x cells, without rucaparib
[25] = at 0.0781 µM, OCI-P5x cells, with rucaparib 20 µM, 100% = cells with rucaparib alone
[26] = at 0.0781 µM, OCI-P5x cells, without rucaparib
[27] = at 0.313 µM, OCI-C5x cells, with rucaparib 10 µM, 100% = cells with rucaparib alone
[28] = at 0.313 µM, OCI-C5x cells, without rucaparib
[29] = at 0.313 µM, OCI-P5x cells, with rucaparib 20 µM, 100% = cells with rucaparib alone
[30] = at 0.313 µM, OCI-P5x cells, without rucaparib
[31] = at 1.25 µM, OCI-C5x cells, with rucaparib 10 µM, 100% = cells with rucaparib alone
[32] = at 1.25 µM, OCI-C5x cells, without rucaparib
[33] = at 1.25 µM, OCI-P5x cells, with rucaparib 20 µM, 100% = cells with rucaparib alone
[34] = at 1.25 µM, OCI-P5x cells, without rucaparib
[35] = at 5 µM, OCI-C5x cells, with rucaparib 10 µM, 100% = cells with rucaparib alone
[36] = at 5 µM, OCI-C5x cells, without rucaparib
[37] = at 5 µM, OCI-P5x cells, with rucaparib 20 µM, 100% = cells with rucaparib alone
[38] = at 5 µM, OCI-P5x cells, without rucaparib
[39] = MELAS cybrid survival, CellTiter-Glo 48 h, stronger effect = higher value
[40] = Rieske KO mouse fibroblast survival, CellTiter-Glo 72 h
[41] = measured here: epithelial PC-3E GFP cell survival
[42] = measured here: mesenchymal TEM4-18 mCherry cell survival

Chain of NAD(+) hydrolase SARM1 (Homo sapiens) (Q6SZW1 whole entry, looked up, the tested form may be a part): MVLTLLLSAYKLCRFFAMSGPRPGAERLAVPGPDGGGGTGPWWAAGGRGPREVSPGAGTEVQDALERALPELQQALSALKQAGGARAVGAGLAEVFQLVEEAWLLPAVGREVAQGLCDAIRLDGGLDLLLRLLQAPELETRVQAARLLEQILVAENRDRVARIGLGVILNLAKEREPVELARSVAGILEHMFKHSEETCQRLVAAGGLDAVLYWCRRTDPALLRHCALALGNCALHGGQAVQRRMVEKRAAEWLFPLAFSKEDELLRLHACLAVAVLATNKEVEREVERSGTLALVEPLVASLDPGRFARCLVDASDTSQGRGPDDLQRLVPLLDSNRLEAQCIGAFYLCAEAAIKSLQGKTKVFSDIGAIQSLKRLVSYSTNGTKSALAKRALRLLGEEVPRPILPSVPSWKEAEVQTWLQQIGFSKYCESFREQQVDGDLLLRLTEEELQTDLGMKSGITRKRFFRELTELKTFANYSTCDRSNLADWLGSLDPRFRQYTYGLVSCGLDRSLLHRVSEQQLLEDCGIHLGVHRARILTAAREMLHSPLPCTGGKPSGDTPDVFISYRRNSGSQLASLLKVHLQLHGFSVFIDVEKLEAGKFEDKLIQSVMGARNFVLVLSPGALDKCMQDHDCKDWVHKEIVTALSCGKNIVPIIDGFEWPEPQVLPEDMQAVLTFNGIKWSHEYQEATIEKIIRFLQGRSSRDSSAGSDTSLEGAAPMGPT
Chain of Mitogen-activated protein kinase 7 (Homo sapiens) (Q13164 whole entry, looked up, the tested form may be a part): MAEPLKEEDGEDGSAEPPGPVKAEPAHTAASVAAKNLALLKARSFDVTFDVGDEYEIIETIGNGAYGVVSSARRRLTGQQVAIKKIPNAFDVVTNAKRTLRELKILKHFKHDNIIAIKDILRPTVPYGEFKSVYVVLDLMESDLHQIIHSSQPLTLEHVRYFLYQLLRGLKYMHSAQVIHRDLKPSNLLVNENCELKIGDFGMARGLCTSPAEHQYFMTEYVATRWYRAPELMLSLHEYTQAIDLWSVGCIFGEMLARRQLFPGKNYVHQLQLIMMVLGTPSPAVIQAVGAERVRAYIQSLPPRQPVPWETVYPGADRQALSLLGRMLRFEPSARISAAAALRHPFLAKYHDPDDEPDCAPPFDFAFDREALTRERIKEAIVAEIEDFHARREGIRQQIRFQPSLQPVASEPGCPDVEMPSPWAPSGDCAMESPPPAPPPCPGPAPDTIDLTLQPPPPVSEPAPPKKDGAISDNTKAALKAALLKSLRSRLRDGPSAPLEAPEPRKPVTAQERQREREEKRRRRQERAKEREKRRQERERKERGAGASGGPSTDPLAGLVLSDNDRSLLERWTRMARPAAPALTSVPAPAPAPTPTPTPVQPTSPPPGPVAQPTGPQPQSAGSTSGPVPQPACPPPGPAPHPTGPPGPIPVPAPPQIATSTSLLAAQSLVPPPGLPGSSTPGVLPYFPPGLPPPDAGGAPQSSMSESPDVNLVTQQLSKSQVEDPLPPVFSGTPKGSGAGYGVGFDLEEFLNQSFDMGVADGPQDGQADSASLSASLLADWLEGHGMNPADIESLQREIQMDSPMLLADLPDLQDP
Chain of 6-phosphogluconate dehydrogenase, decarboxylating (Homo sapiens) (P52209 whole entry, looked up): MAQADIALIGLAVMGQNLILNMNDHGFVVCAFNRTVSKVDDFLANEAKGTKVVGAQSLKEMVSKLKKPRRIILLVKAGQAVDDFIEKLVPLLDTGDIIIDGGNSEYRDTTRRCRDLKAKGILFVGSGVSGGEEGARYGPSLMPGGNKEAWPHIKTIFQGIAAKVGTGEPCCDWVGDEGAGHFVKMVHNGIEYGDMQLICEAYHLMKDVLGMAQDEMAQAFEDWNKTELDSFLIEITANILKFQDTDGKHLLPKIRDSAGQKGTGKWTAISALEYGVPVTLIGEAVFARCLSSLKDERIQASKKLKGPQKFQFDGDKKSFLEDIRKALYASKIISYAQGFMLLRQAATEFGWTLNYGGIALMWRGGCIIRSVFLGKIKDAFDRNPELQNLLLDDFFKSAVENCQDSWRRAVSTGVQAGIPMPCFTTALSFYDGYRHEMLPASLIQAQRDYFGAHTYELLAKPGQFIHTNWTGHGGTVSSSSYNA

O=C1CCC(N2C(=O)c3ccccc3C2=O)C(=O)N1 (stereo unspecified)
inactive: viability [1, 21] 112% | viability [1, 22] 111% | viability [1, 23] 113% | viability [1, 24] 104% | viability [1, 25] 107% | viability [1, 26] 115% | viability [1, 27] 114% | viability [1, 28] 109% | viability [1, 29] 112% | viability [1, 30] 119% | viability [1, 31] 114% | viability [1, 32] 103% | viability [1, 33] 116% | viability [1, 34] 117% | viability [1, 35] 116% | viability [1, 36] 108% | viability [1, 37] 114% | viability [1, 38] 115% | remaining NAD [2] 10 nM | luciferase signal [3] 36 AU | log fold change Tl+ flux [4] -0.00432 | log fold change Tl+ flux [5] -0.0788 | log fold change Tl+ flux [6] -0.0091

COC[C@@H](c1ccc(C(F)(F)F)cc1)N1CCN(C2(C)CCN(C(=O)c3c(C)ncnc3C)CC2)C[C@H]1C
2.3%: nuclear beta-catenin stimulation ([7]; stimulation, at 2 µM)
inactive: nuclear beta-catenin stimulation ([7]; at 10 µM) 2.4% | insulin secretion stimulation [8] 2.8% | viability decrease [9] -44.2% | tube area decrease [10] 32% | GLP1 secretion stimulation [11] 3.1% | inhibition of viability [12] 11.1% | viability decrease (inhibition) [13] -3% | viability decrease (inhibition) [14] 3.5%

CC(=O)CCC(=O)O
inactive: nuclear beta-catenin stimulation ([7]; at 10 µM) -1.6% | insulin secretion stimulation [8] 2% | viability decrease [9] -4.6% | tube area decrease [10] 0.2% | GLP1 secretion stimulation [11] -2.2% | inhibition of viability [12] -6.13% | viability decrease (inhibition) [13] 20% | viability decrease (inhibition) [14] -8.6%
-1.3%: nuclear beta-catenin stimulation ([7]; stimulation, at 2 µM)

c1ccc([C@H]2CN3CCSC3=N2)cc1
-0.0854 and -1.67: z-score [16, 40]
inactive: nuclear beta-catenin stimulation ([7]; at 10 µM) -0.8% | insulin secretion stimulation [8] 0.8% | viability decrease [9] -1.75% | tube area decrease [10] 2.3% | GLP1 secretion stimulation [11] -1.2% | inhibition of viability [12] -2.5% | viability decrease (inhibition) [13] -10.8% | viability decrease (inhibition) [14] -6.9% | inhibition [15] -3.99% | z-score [16, 39] -0.321 and -0.38 | remaining NAD [2] 10 nM | luciferase signal [3] 44 AU
-0.5%: nuclear beta-catenin stimulation ([7]; stimulation, at 2 µM)

c1ccc(CC2=NCCN2)cc1
inactive: nuclear beta-catenin stimulation ([7]; at 10 µM) 0.4% | insulin secretion stimulation [8] -1% | viability decrease [9] -3.85% | tube area decrease [10] -0.5% | GLP1 secretion stimulation [11] 1.9% | inhibition of viability [12] -10.6% | viability decrease (inhibition) [13] 15.1% | viability decrease (inhibition) [14] 5.35% | inhibition [15] -8.93% | mean signal [17] 271 | red/green cell ratio (normalised) [18] 1.19 | z-score [16, 39] -0.147 and 0.373 | remaining NAD [2] 10 nM | luciferase signal [3] 44 AU | log fold change Tl+ flux [4] 0.00977 | log fold change Tl+ flux [5] 0.0105 | log fold change Tl+ flux [6] -0.0174
1.04: normalised cell number [18, 42]
0.88: normalised cell number [18, 41]
1%: nuclear beta-catenin stimulation ([7]; stimulation, at 2 µM)
-0.183 and 0.131: z-score [16, 40]

S=c1nc[nH]c2nc[nH]c12
active: viability decrease [9] 77.7% | tube area decrease [10] 95.3% | inhibition of viability [12] 83.2% | viability decrease (inhibition) [13] 107% | viability decrease (inhibition) [14] 79.1% | viability ([1]; at 0.000305 µM, OCI-P5x cells, with rucaparib 20 µM, 100% = cells with rucaparib alone) 94.6% | viability ([1]; at 0.000305 µM, OCI-P5x cells, without rucaparib) 92.1% | viability ([1]; at 0.00122 µM, OCI-P5x cells, with rucaparib 20 µM, 100% = cells with rucaparib alone) 98.4% | viability ([1]; at 0.00122 µM, OCI-P5x cells, without rucaparib) 94.6% | viability ([1]; at 0.00488 µM, OCI-P5x cells, with rucaparib 20 µM, 100% = cells with rucaparib alone) 99.6% | viability ([1]; at 0.00488 µM, OCI-P5x cells, without rucaparib) 90.4% | viability [1, 21] 94.9% | viability [1, 22] 84.4% | viability [1, 24] 95.4% | viability [1, 25] 90.4% | viability [1, 26] 87.6% | viability [1, 28] 91.6% | viability [1, 29] 89.7% | viability [1, 30] 86.1% | viability [1, 32] 93.1% | viability [1, 33] 87.9% | viability [1, 34] 80.6% | viability [1, 37] 79% | viability [1, 38] 79.9% | luciferase signal [3] 2730 AU
-20.2% and -36.3% and -18.2%: inhibition ([20]; BGB IC40 combo, at 0.005 µM)
1.42: normalised cell number [18, 41]
1.07: normalised cell number [18, 42]
-14.4% and -4.47% and -23%: inhibition ([20]; BGB IC40 combo, at 0.05 µM)
-10.3% and -30.1% and -29.5%: inhibition ([20]; BGB IC20 combo, at 0.005 µM)
0.0168 (inactive) and 3.92 (active): z-score [16, 39]
-34.5% and -9.53% and -28.9%: inhibition ([20]; measured here: 5 uM single agent, at 5 µM)
0.6%: nuclear beta-catenin stimulation ([7]; stimulation, at 2 µM)
-25.2% and -17.5% and -28.1%: inhibition ([20]; cisplatin combo, at 0.5 µM)
5690 and 7180 and 6280: cell count ([19]; measured here: total cells with miR-34 induction, stronger effect = lower value)
inactive: nuclear beta-catenin stimulation ([7]; at 10 µM) -0.9% | insulin secretion stimulation [8] 0.6% | GLP1 secretion stimulation [11] -0.7% | inhibition [15] -3.59% | mean signal [17] 247 | red/green cell ratio (normalised) [18] 0.76 | fold change ([19]; stronger effect = lower value, cell number ratio, induced over uninduced) 0.793 and 0.952 and 0.815 | viability ([1]; at 0.000305 µM, OCI-C5x cells, with rucaparib 10 µM, 100% = cells with rucaparib alone) 120% | viability ([1]; at 0.000305 µM, OCI-C5x cells, without rucaparib) 111% | viability ([1]; at 0.00122 µM, OCI-C5x cells, with rucaparib 10 µM, 100% = cells with rucaparib alone) 110% | viability ([1]; at 0.00122 µM, OCI-C5x cells, without rucaparib) 105% | viability ([1]; at 0.00488 µM, OCI-C5x cells, with rucaparib 10 µM, 100% = cells with rucaparib alone) 111% | viability ([1]; at 0.00488 µM, OCI-C5x cells, without rucaparib) 100% | viability ([1]; at 0.0195 µM, OCI-C5x cells, with rucaparib 10 µM, 100% = cells with rucaparib alone) 104% | viability ([1]; at 0.0195 µM, OCI-C5x cells, without rucaparib) 109% | viability [1, 23] 123% | viability [1, 27] 106% | viability [1, 31] 105% | viability [1, 35] 126% | viability [1, 36] 107% | remaining NAD [2] 10 nM | inhibition ([20]; at 0.5 µM) -13.7% and -13.9% and -17.8% | log fold change Tl+ flux [4] -0.0324 | log fold change Tl+ flux [5] -0.00111 | log fold change Tl+ flux [6] -0.00985
1.23 and 0.341 and 5.81: fold change ([19]; measured here: relative caspase fold change +Dox/-Dox)
-14.4% and -8.61% and -23%: inhibition ([20]; cisplatin combo, at 0.05 µM)
7180 and 7540 and 7700: cell count ([19]; measured here: total cells without miR-34 induction)
0.195 and 0.755: z-score [16, 40]
-3.58% and -36.1% and -37.1%: inhibition ([20]; cisplatin combo, at 5 µM)
